Laboratory results: PubChem BioAssay (Tox21)
Results filed as inconclusive are left out. The source made the active and inactive calls. The call rests on the fitted dose curve; in most records, active means well fitted cell-killing curve with a large enough effect in the repeat runs; inconclusive means weak or mixed curves; inactive means flat fitted curve, though single readings scatter.

Assay: qHTS RealTime-Glo MT Cell Viability Assay in HepG2 cells - 32 hour (AID 1224877); further: nearly all actives have a fitted effect of over 55% in size
Details: RealTime-Glo luminescence; series mostly up to 76.8 µM
Description: U.S. Tox21 Program National Center for Advancing Translational Sciences [NCATS] NIH Chemical Genomics Center [NCGC] U.S. Environmental Protection Agency [EPA] National Institutes of Environmental Health Sciences [NIEHS] National Toxicology Program [NTP] U.S. Food and Drug Administration [FDA] Tox21 Assay Overview: Measure of cell viability is critical in the cell-base assay. Analysis of cell viability is necessary for the characterization of cell responses to cytotoxic drugs and environmental stress. A RealTime-Glo MT Cell Viability Assay to monitor cell viability in real time of continues cell culture during 40 hours of compound treatment was used to screen Tox21 10K library compounds in HepG2 cells. The RealTime-Glo MT Cell Viability Assay is a nonlytic, homogeneous, bioluminescent method to measure cell viability in real time using a simple, plate-based method. The assay involves adding NanoLuc luciferase and a cell-permeant prosubstrate to cells in culture. Viable cells reduce the proprietary prosubstrate to generate a substrate for NanoLuc luciferase. This substrate diffuses from cells into the surrounding culture medium, where it is rapidly used by the NanoLuc Enzyme to produce a luminescent signal. The signal correlates with the number of viable cells, making the assay well suited for cytotoxicity studies.
Tox21 Assay Protocol Summary: The mixture of HepG2 cell suspension and reagents were dispensed at 600cells/6 ul/well in 1536-well tissue culture treated black solid bottom plates using a Multidrop dispenser. After the assay plates were incubated at a 37 C/5% CO2 incubator for 5 hours, 23 nL of compounds dissolved in DMSO, positive and negative controls was transferred to the assay plate by a pintool work station. The plates were incubated at 37 C for 40 hours. The luminescence intensity were measured at 0h, 8h, 16h, 24h, 32h and 40h time points using ViewLux plate reader during compound treatment.
On the % scale 0 is the no-effect control and ±100 the full control effect.

Row | Compound | outcome | activity change, negative = cytotoxic
1 | Nc1cc(S(=O)(=O)O)ccc1O | inactive | –
2 | O=S(=O)(O)c1cc(I)c(O)c2ncccc12 | inactive | –
3 | CC(C)(C)C(=O)CC(=O)C(C)(C)C | inactive | –
4 | CCN(CC)CC(=O)Oc1ccc(NC(C)=O)cc1 | inactive | –
5 | CCCCN(CCCC)CCCCCCN(CCCC)CCCC | inactive | –
6 | CC(C)(C)OC(=O)c1ccccc1C(=O)O | inactive | –
7 | CCCCCCCCCCCCCCCC/C=C/C1CC(=O)OC1=O (stereo not given) | inactive | –
8 | CC(C)C(C)C | inactive | –
9 | CC1(C)CC(N)CC(C)(C)N1 | inactive | –
10 | COCCCOc1cc(C[C@@H](C[C@H](N)[C@@H](O)C[C@H](C(=O)NCC(C)(C)C(N)=O)C(C)C)C(C)C)ccc1OC | inactive | –
11 | CCCCCCCCCCCBr | inactive | –
12 | COC(=O)c1ccccc1Cl | inactive | –
13 | CC/C=C\CCOC(=O)c1ccccc1 | inactive | –
14 | CC(=O)Oc1ccc(C(C)=O)cc1 | inactive | –
15 | CC(CC(=O)Cl)CC(C)(C)C (stereo not given) | inactive | –
16 | CCCc1ccc(O)c(OC)c1 | inactive | –
17 | CCCCC(O)/C=C(C)/C=C/C=C/C(=O)N1CCCC1=O (stereo not given) | inactive | –
18 | CC[C@@]1(c2ccccc2)NC(=O)N(C)C1=O | inactive | –
19 | O=P(O)(O)C(O)(Cc1cccnc1)P(=O)(O)O | inactive | –
20 | CC(C)(C)C(=O)NCCCC(=O)O | inactive | –

Row | Compound | outcome | activity change, negative = cytotoxic
21 | CNC(C)=O | inactive | –
22 | Cc1ccc2cccnc2c1 | inactive | –
23 | CCCC(=O)CC | inactive | –
24 | CCCCCCC(O)CO (stereo not given) | inactive | –
25 | Clc1cc(Cl)c(Cl)c(Cl)c1Cl | inactive | –
26 | CCOC(=O)[C@H](CCc1ccccc1)N[C@H]1CS[C@H](c2cccs2)CN(CC(=O)O)C1=O | inactive | –
27 | CN1CCN(C(=O)C2CCCCC2)CC1 | inactive | –
28 | COC(=O)c1cc(Cl)c(NC(C)=O)cc1OC | inactive | –
29 | C=CC(=O)CC | inactive | –
30 | N#CC1(N)CCCCC1 | inactive | –
31 | Cc1cc(O)c(Cl)cc1C | inactive | –
32 | CCCCCCC(=O)c1ccccc1 | inactive | –
33 | CCCC(C)C(O)CC (stereo not given) | inactive | –
34 | Cc1nnc(C(=O)NC(C)(C)c2nc(C(=O)NCc3ccc(F)cc3)c(O)c(=O)n2C)o1 | inactive | –
35 | COC(=O)C(c1ccccc1Cl)N1CCc2sccc2C1 (stereo not given) | inactive | –
36 | C=CCON/C(CCC)=C1\C(=O)CC(C)(C)C(C(=O)OC)=C1O | inactive | –
37 | COC(=O)c1c(C)cc(O)c(C)c1O | inactive | –
38 | C=CC(C)(CCC=C(C)C)OC(=O)C(C)C (stereo not given) | inactive | –
39 | c1cc2ccc3ccc4ccc5cccc6c(c1)c2c3c4c56 | – | -3.43% [at 2.72 µM] (inactive)
40 | CN(C)c1cc(NC(=O)CNC(C)(C)C)c(O)c2c1C[C@H]1C[C@H]3[C@H](N(C)C)C(=O)C(C(N)=O)=C(O)[C@@]3(O)C(=O)C1=C2O | inactive | –
